The assay has as its system Plasmodium falciparum. Briefly: GSK_TCMDC: Inhibition of Plasmodium falciparum Dd2 in whole red blood cells, using parasite LDH activity as an index of growth. Test compounds present at 2uM. The assay is classed as functional.
The Inhibition is the drop in the measured response relative to a control, in per cent. Read a high Inhibition as a strong effect. `O=C1Nc2cccc3c2C1(CCCN1CCC(c2c[nH]c4cc(C(F)(F)F)ccc24)CC1)CCC3` (stereo not drawn) displayed an Inhibition of 37%.

The compound `COc1cc(OC)cc(-c2nn(-c3ccc([N+](=O)[O-])cc3C#N)c(=S)n2Cc2ccco2)c1` registered an Inhibition of 100%. In the case of `COCCNCc1cccc(-c2ccccc2CN(C(=O)c2ccc3c(c2)OCO3)c2ccc(OC)cc2)c1.O=C(O)C(F)(F)F` it was 46%; in that of `CCCCCCNC(=O)C1Cc2c([nH]c3ccc(Br)cc23)C2(CCN(Cc3ccccc3)CC2)N1` (stereo not drawn), 75%. In the case of `CC1CN(c2cc(=O)n(Cc3ccc(NC(=O)Nc4ccc(-c5ccccc5)cc4)cc3)cn2)CC(C)N1.O=C(O)C(F)(F)F` (stereo not drawn) it was 20%; in that of `O=C(Nc1ccc2c(c1)CCN2C1CCN(Cc2ccc(F)cc2Cl)C1)c1ccco1` (stereo not drawn), 96%; in that of `CCOc1ccc(C(=O)Nc2cc(Br)c3c(c2)CNCC3)cc1C#N.Cl`, 32%. `Cc1cc(NC2CCCC2)nc(Nc2ccccc2C)n1` displayed an Inhibition of 20%. Compound `O=C(NC1CC1)c1cnc(N2CCC(Cc3ccccc3)CC2)c(Cl)c1.O=C(O)C(F)(F)F` gave an Inhibition of 96%.

On to `CCNc1cc(C(=O)N[C@@H](Cc2ccccc2)[C@H](O)CNC(C)CC(C)C)c(F)c(N2CCCCS2(=O)=O)c1.O=CO` (stereo partly drawn), for which the Inhibition is 66%. As to `COc1ccc(NC(=O)/C=C/c2ccccc2Cl)cc1OCCN1CCC(N2CCCC2)CC1.O=C(O)C(=O)O`, the Inhibition is 23%. Regarding `O=C(Cc1c[nH]cn1)Nc1cccc(-c2ccc(-c3nc4cc(C(F)(F)F)ccc4[nH]3)cc2)c1`, the Inhibition stood at 99%. For `COC(=O)c1ccc(NC(=O)c2ccc(CCN3CCC(c4nc(COCC(F)(F)F)c(-c5ccc(F)cc5)o4)CC3)cc2)cc1`, the Inhibition amounted to 37%.

The values above are taken from ChEMBL document CHEMBL1157539, “Thousands of chemical starting points for antimalarial lead identification” (Nature, 2010).
